Screen size: about 310,000 compounds; about 14,000 (4.5%) showed an effect of 50% or more. The effect is printed as a negative number. The sample as a whole holds a higher share of strong results than the screen did.
Each molecule was assayed against human ether-à-go-go-related gene (hERG) potassium channel (human, UniProt Q12809) (assay: primary screen, population patch clamp on CHO cells stably expressing hERG; higher = less effect of the substance).
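Note: peak tail current of the secondary pulse compared with the same well before compound.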

Chain of human ether-à-go-go-related gene (hERG) potassium channel (Q12809 whole entry, looked up): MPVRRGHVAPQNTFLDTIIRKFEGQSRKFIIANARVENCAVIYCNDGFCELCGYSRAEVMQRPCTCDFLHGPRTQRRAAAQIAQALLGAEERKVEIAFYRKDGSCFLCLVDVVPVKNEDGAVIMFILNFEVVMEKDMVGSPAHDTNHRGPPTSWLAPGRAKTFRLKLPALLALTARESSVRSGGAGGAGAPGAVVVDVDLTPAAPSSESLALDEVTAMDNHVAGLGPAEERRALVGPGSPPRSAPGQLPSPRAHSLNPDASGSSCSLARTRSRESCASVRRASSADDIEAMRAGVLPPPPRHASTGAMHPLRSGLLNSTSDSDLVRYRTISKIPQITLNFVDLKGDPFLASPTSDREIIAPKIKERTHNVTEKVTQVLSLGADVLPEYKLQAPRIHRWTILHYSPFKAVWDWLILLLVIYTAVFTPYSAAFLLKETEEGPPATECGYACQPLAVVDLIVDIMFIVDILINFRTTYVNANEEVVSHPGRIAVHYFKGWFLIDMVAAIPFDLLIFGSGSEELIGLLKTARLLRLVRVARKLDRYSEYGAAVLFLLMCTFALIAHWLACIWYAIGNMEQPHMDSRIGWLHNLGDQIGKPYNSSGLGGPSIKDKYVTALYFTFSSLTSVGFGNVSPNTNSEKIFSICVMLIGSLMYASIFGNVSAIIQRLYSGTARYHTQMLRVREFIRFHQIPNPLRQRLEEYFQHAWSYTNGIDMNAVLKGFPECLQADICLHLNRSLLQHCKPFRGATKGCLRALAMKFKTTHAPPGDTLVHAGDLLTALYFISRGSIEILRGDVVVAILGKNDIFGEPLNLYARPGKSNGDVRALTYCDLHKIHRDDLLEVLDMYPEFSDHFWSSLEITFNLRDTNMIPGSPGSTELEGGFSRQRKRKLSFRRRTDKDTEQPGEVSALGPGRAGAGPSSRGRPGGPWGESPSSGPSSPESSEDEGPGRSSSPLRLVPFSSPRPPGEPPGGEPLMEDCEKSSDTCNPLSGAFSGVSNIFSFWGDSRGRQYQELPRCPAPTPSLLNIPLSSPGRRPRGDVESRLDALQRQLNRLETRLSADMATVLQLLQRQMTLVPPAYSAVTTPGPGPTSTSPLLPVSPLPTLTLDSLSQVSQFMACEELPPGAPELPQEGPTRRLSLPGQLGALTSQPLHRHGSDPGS

| SMILES | hERG current change (%, negative = inhibition) at 10uM |
| --- | --- |
| CCN1CCN(c2nc(NCCO)c3ccccc3n2)CC1.Cl | -16.7% |
| O=C(Cc1ccc([N+](=O)[O-])cc1)Nc1ccc2c(c1)OCO2 | -13.9% |
| CCCCn1c(SCC(=O)Nc2cc(C)on2)nnc1-c1ccco1 | -23.3% |
| CCOC(=O)CSc1nnc(-c2c[nH]c3ccccc23)n1CC | -10.3% |
| OC(CNCc1ccccc1)c1ccccc1 (centres unmarked) | 4.68% |
| COCC(=O)N1CCC(Oc2ccc(C(=O)N3CCCCCCC3)cc2)CC1 | 22.7% |
| COc1cc(C(C)=O)ccc1OCC(O)CN1CCN(S(=O)(=O)c2ccccc2)CC1 (centres unmarked) | -11.5% |
| Cc1ccc(CSCC(=O)NCCCN2CCOCC2)cc1 | 11.4% |
| CCOC(=O)C1=C(O)C(=O)N(c2ccccc2)C1c1cccc([N+](=O)[O-])c1 (centres unmarked) | -26.7% |
| COc1cc(C(=O)N2CCN(C(=O)c3cc(-c4ccccc4)n[nH]3)CC2)cc(OC)c1OC | -77.6% |
| Cc1cc(OC(C)C)nc(NCc2ccccc2)n1 | -3.54% |
| O=C(NCC(c1ccco1)N1CCCC1)c1ccc(Cl)cc1 (centres unmarked) | -22.8% |
| N=c1c(C(=O)NCCN2CCOCC2)cc2c(=O)n3ccccc3nc2n1CCc1ccccc1 | -72.5% |
| COc1ccc(CCNC(=O)c2cc3c(=O)n4ccccc4nc3n(Cc3ccco3)c2=N)cc1OC | -76.6% |
| OC(CSc1ccccc1Cl)CN1CCN(c2ccccc2F)CC1 (centres unmarked) | -30.7% |
| COc1cccc(C2C(C#N)=C(N)Oc3cc(C)n(Cc4ccccn4)c(=O)c32)c1OC (centres unmarked) | 3.7% |
| COc1cc(/C=N/n2cnnc2)ccc1OS(=O)(=O)c1ccccc1[N+](=O)[O-] | -51% |
| O=C1NC(=O)/C(=C\c2ccc(Br)o2)S1 | 21% |
| Fc1cccc(CSc2nc3ncccc3[nH]2)c1 | 4.28% |
| O=C(c1ccc(Cl)cc1)N1CCN(c2ncccn2)CC1 | 6.85% |
| CCN(C(=O)CSc1ccc2c(c1)OCCO2)C1CCS(=O)(=O)C1 (centres unmarked) | 9.65% |
| CC(C)(C)c1cc(CCC(=O)NCc2ccccn2)cc(C(C)(C)C)c1O | -10.1% |
| CC(=O)OCc1c(C(F)(F)F)nn(C)c1Oc1cccc(C(F)(F)F)c1 | 2.3% |

| SMILES | hERG current change (%, negative = inhibition) at 10uM |
| --- | --- |
| Br.N=c1n(CC(=O)c2ccc([N+](=O)[O-])cc2)c2ccccc2n1Cc1ccccc1Cl | -23.6% |
| CC(=O)NN1C(=O)c2ccccc2NC1c1ccc([N+](=O)[O-])o1 (centres unmarked) | 8.22% |
| CC(=O)n1cc([C@@H]2C=C(C(=O)O)O[C@H](OCc3ccc(CO)cc3)C2)c2ccccc21 | 0.587% |
| Cc1ccccc1CN1CCCC(C(=O)Nc2ccccc2Oc2cccnc2)C1 (centres unmarked) | 0.0346% |
| O=C(CSc1nnc(-c2ccccc2Br)o1)Nc1nncs1 | -57.9% |
| CCc1ccc2nc(N(CCCN(C)C)C(=O)c3ccc4c(c3)OCCO4)sc2c1.Cl | -48.3% |
| CCN(CC)CCCNC(=O)c1[nH]c(C)c(C(=O)NC2CCCCC2)c1C | 12.9% |
| CCN(C(=O)C1=COCCO1)c1nc2c(C)cccc2s1 | -17.2% |
| CCN(CC(=O)Nc1cccc(F)c1)Cc1nc2ccccc2c(=O)[nH]1 | -31.7% |
| CCC1=NN2C(=N)/C(=C\c3cccn3-c3ccc(C)cc3C)C(=O)N=C2S1 | -5.33% |
| COCCN(C(=O)C1CC1)c1nnc(-c2cccc(C)c2)s1 | -6.82% |
| O=C(NNc1cc(Cl)ccc1Cl)c1cccs1 | 7.63% |
| CCOC(=O)c1sc2ncnc(N3CCN(CC)CC3)c2c1C | -63.9% |
| Cc1ccc(-c2cc(C(=O)NCC3CCCO3)c3ccccc3n2)cc1C (centres unmarked) | 12.1% |
| CC(C)OCCCNC(=O)c1cc(-c2cccnc2)nc2ccccc12 | -21.4% |
| COc1ccc(CNCc2cc(OC)ccc2OC)cc1.O=C(O)C(=O)O | -30.3% |
| Cc1ccc(-c2nc(CN3CCCCC3)cc(CN3CCCCC3)c2O)cc1.Cl | -62.5% |
| CC1CCN(c2nc(-c3ccncc3)nc3ccccc23)CC1 | -27% |
| COc1ccc(CCNC(=O)CSc2nc(N)cc(=O)[nH]2)cc1OC | 29.6% |
| CCN(CC)CCCNC(=O)c1cc(-c2ccc3c(c2)OCO3)on1 | -18.8% |
| COC(=O)C1=C(c2ccc(OC)c(OC)c2)C[C@@H]2CC[C@H]1N2C(=O)NCCO | 15.5% |
| O=C1COc2ccc(C(=O)COC(=O)Cc3ccccc3)cc2N1 | -13% |
| CCOc1ccc(S(=O)(=O)Nc2ccc(C(=O)NCC3(N4CCCCC4)CCCCC3)cc2)cc1 | -45.8% |

| SMILES | hERG current change (%, negative = inhibition) at 10uM |
| --- | --- |
| Cc1cccc(OCC(=O)NCc2ccccc2)c1 | 13.6% |
| COc1ccc(NC(=O)CCN2CCN(c3ccc(F)cc3)CC2)cc1 | -33% |
| CCN1CCN(c2nc3c(C)cccn3c(=O)c2/C=C(\C#N)S(=O)(=O)c2ccccc2)CC1 | -15.7% |
| COc1cc(CCCN2C(=S)NC[C@H]2Cc2ccc(O)cc2)cc(OC)c1OC | -16.4% |
| Cc1ccc(SC[C@H](C)CN2CC[C@H](NC(=O)OCc3ccccc3)CCC2=O)cc1 | -41.6% |
| O=C(C[n+]1cccc(C(=O)Nc2ccccc2)c1)c1ccc([N+](=O)[O-])cc1.[Br-] | -73.1% |
| O=C(O)C(CCCCN1C(=O)C2C3C=CC(C3)C2C1=O)N1C(=O)C2C3C=CC(C3)C2C1=O (centres unmarked) | 2.41% |
| Cc1cc(C)c2nc(N3CCCC(C(=O)N4CCC(C(N)=O)CC4)C3)sc2c1 (centres unmarked) | -19.3% |
| CCn1c(SCc2nc(-c3ccccc3)no2)nc2ccccc21 | -24.6% |
| CCCc1nc(N2CCCC2)c(C#N)c2c1CCCC2 | 4.06% |
| O=C(Nc1nc2ccccc2n1CCN1CCCCC1)C1CCCCC1 | -61.2% |
| c1ccc2c(c1)Sc1ccccc1-n1cnnc1-2 | -20.3% |
| COc1ccc(Br)c(-c2nnc(CS(=O)(=O)c3ccccc3)o2)c1 | -29.3% |
| CC(=O)N/C(=C\c1ccccc1)C(=O)N1CCOCC1 | 20.1% |
| CC1CCN(C(=O)C(Cc2ccccc2)NS(=O)(=O)c2ccc3c(c2)oc(=O)n3C)CC1 (centres unmarked) | -2.38% |
| COCCCN(C(=O)c1cc(C)oc1C)c1c(N)n(CC(C)C)c(=O)[nH]c1=O | 7.78% |
| Oc1cccc(C2c3[nH]c4ccccc4c3CCN2Cc2cnn(-c3ccccc3)c2)c1 (centres unmarked) | -35.3% |
| Cc1ccc(C)c(OCc2cc(C(=O)NC3CCN(Cc4ccccc4)CC3)no2)c1 | -41.1% |
| COc1cc(CN2CCC(CCC(=O)NC3CC3)CC2)cc(Cl)c1OC | -55.4% |
| COC(=O)c1ccc2nc(C)c(C)nc2c1 | 15.8% |
| COc1ccc(-c2cc(C3CCN(Cc4ccc([N+](=O)[O-])cc4)CC3)[nH]n2)cc1 | -73% |
| CC(C)Oc1cccc(-c2nnc(SCC(=O)Nc3ccc4c(c3)OCCO4)n2N)c1 | -8.81% |
| CCN1CCN(C(CNS(=O)(=O)c2ccc(F)cc2)c2cccnc2)CC1 (centres unmarked) | -20.5% |

| SMILES | hERG current change (%, negative = inhibition) at 10uM |
| --- | --- |
| O=S(=O)(c1cccc(Br)c1)N1CCN(C(=S)NCC2CCCO2)CC1 (centres unmarked) | 11.6% |
| O=C(Nc1nc2ccccc2n1Cc1ccccc1)c1ccco1 | 20.2% |
| Cc1ccc(Cl)c(OCC(=O)NCc2ccco2)c1 | 1.03% |
| Cn1c(-c2ccc(F)cc2)cnc1NCc1cccc([N+](=O)[O-])c1 | -70.9% |
| O=C1C2CCCCN2C(=O)N1CCCCN1CCN(c2ccc([N+](=O)[O-])cc2)CC1 (centres unmarked) | -75.8% |
| CC1(OC(=O)C2CCCC2)C(=O)C=C2C=C(c3ccsc3)N(Cc3ccccc3)C=C2C1=O (centres unmarked) | -52.5% |
| COc1cc(C(=S)N2CCOCC2)ccc1OC(=O)c1cc([N+](=O)[O-])cc([N+](=O)[O-])c1 | 0.943% |
| Cc1ccc(N/C=C(\C#N)S(=O)(=O)c2ccccc2)cc1 | 14.3% |
| COc1ccccc1NC(=O)Cn1cncc1-c1ccc([N+](=O)[O-])cc1 | 2.57% |
| Cc1ccc(C(C)NC(=O)Cc2cccs2)cc1C (centres unmarked) | -44.2% |
| COC(=O)c1ccc2c(=O)n(CCN3CCOCC3)c(SCC(=O)Nc3ccccc3Cl)nc2c1 | -33.4% |
| O=C(COc1ccc(Cl)cc1)NCC(=O)N1CCC2(CC1)NCCc1[nH]cnc12 | 7.16% |
| CCCCC1=CC2=CC(=O)C(C)(OC(=O)CC)C(=O)C2=CN1Cc1ccc2c(c1)OCO2 (centres unmarked) | -55.3% |
| CCOc1ccc(S(=O)(=O)N(CC(=O)NCc2cccnc2)c2ccc(F)cc2)cc1 | -72.5% |
| CCCCCCCCCCCCCCCC[n+]1cccc(C(=O)N(CC)CC)c1.[Br-] | -69.7% |
| CC(C)c1ccc(C(O)c2cnc(C(C)C)n2C)cc1 (centres unmarked) | -27.5% |
| Cc1ccccc1N1CCN(C2CCCN(C(=O)c3cc(C(C)C)[nH]n3)C2)CC1 (centres unmarked) | -61.2% |
| Cc1oc(-c2ccc(Cl)cc2)nc1CSCC(=O)NC1CCN(Cc2ccccc2)CC1 | -73.1% |
| COc1ccc(CNC(=O)CN(Cc2ccc(Cl)cc2)C(=O)c2csnn2)cc1 | -71.7% |
| Cc1ccc(SC(C)C(=O)N2CCC(C(N)=O)CC2)cc1 (centres unmarked) | 20.1% |
| CCc1cccc(CC)c1NC(=O)CN1C2CCCC1CC(NC(=O)Nc1cccc(OC)c1)C2 (centres unmarked) | -7.7% |
| COc1ccc(S(=O)(=O)N(CC(=O)NCCCN(C)C)c2ccc(C)cc2)cc1OC | -56.6% |
| CCCC(=O)Nc1cc(-c2nnc(OC)c3ccccc23)ccc1N1CCOCC1 | -42.9% |

From article PMC4336329 (PLoS ONE, 2015)
